Data on five compounds can be found in PubChem BioAssay.

Values joined by “and” are separate entries in the source; they are usually repeats but may differ in a detail not shown here. Equal values may be shown once. Some structures have more than one record in an assay (separate samples or runs), and their calls can disagree. Active and inactive are the calls of the source.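 Rule for the calls, unless noted: active = thallium flux through the channel raised or lowered by more than 3 SD from vehicle-only wells, actives on both sides; inactive = the rest.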

Assay [1] is described as follows: Wnt pathway potentiators raising nuclear beta-catenin – imaging, WNT3A-conditioned medium, mouse C2C12, NPC library, primary screen (AID 1117326; in the data active = nuclear beta-catenin stimulation mostly above about 4.2%, no sharp cut-off; inactive = mostly below about 10%). Particulars: stronger effect = higher value.
Assay [2] can be described thus: stimulators of insulin release from INS-1E, primary screen, cell-based, 5 mM glucose, NPC library (AID 1117329;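 active = compound raises insulin release from rat beta cells at 5 mM glucose, no numeric limit stated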). The note with it: rat INS-1E insulin secretion, at 10 µM, stronger effect = higher value.
The nature of assay [3]: growth inhibition of GSK3B-pretreated HCT116 cells – cell-based, CellTiter-Glo, 0.2 to 20 µM (AID 1117336;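 active = compounds lowering colon cancer cell viability after pretreatment blocking the GSK3B kinase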). The note with it: HCT116 viability after GSK3B inhibitor, at 20 µM, stronger effect = higher value. For orientation: Cellular ATP, detected with luciferase, serves as a proxy for viable cell number.
A short description of assay [4]: inhibition of endothelial tube formation, primary screen, imaging, VEGF stimulated, CD31 staining, tube area, NPC library (AID 1117340;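 active = compound that reduces growth-factor-driven endothelial tube area in a mixed cell culture, no cutoff stated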). Particulars: VEGF-stimulated ADSC/ECFC co-culture, at 10 µM, stronger effect = higher value.
Assay [5] can be described thus: GLP1 release stimulators, primary, NCI-H716, NPC library (AID 1117341;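 active = compound raises GLP1 secretion from the human gut endocrine cells, with no numeric limit stated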). Particulars: NCI-H716 cells, at 10 µM, stronger effect = higher value.
The nature of assay [6]: HCT116 colon cancer cell growth inhibition, primary screen, CellTiter-Glo luminescence, NPC library (AID 1117342;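 active = compounds that lower survival of HCT116 colon cancer cells in the luminescence readout, no numeric limit stated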). Particulars: at 20 µM (top of the series).
A short description of assay [7]: reduced SW480 viability measured with CellTiter-Glo, NPC library, primary (AID 1117343;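 active = compounds that lower viability of the colon cancer cells in the luminescence readout, with no numeric limit stated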). The note with it: CellTiter-Glo luminescence; at 20 µM (top of the series).
Assay [8] is described as follows: NPC library primary testing for decreased DLD-1 cell viability via CellTiter-Glo (AID 1117346;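 active = compounds that lower survival of DLD-1 colon cancer cells in the luminescence readout, no cutoff given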). The note with it: DLD-1 viability, CellTiter-Glo luminescence; at 20 µM (top of the series).
For assay [9], the target named is 6-phosphogluconate dehydrogenase, decarboxylating (Homo sapiens) (UniProt P52209). In words: inhibition of human phosphogluconate dehydrogenase – biochemical, recombinant enzyme, NADPH absorbance, primary screen (AID 1159550;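 active = at least 20% inhibition of 6-phosphogluconate dehydrogenase activity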). The note with it: recombinant 6PGD, NADPH absorbance 341 nm; at 10 µM; stronger effect = higher value.
Assay [10] in a line: EMT-state selective cytotoxicity in co-culture – imaging, PC-3E GFP, TEM4-18 mCherry, primary screen (AID 1345086;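 active = compounds killing one labelled cell type while sparing the other, by normalised counts and ratio limits, not self-fluorescent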;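 for all read-outs here: cells exposed to compound for 72 h before imaging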;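 for red/green cell ratio (normalised): normalised mesenchymal count divided by normalised epithelial count so high means epithelial killing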). The note with it: PC-3E GFP / TEM4-18 mCherry co-culture, imaging cell counts, at 1 µM; for red/green cell ratio (normalised): actives lie on both sides, counts scaled to control wells, 1 = unselective.
The nature of assay [11]: viability loss with induced miR-34 in A549 – imaging, A549 dox-inducible miR-34, nuclei and caspase counts, primary screen (AID 1347080;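 active = compounds whose cell count with miR-34 switched on is under 0.7 times the count with it off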). The note with it: A549 miR-34 inducible, Hoechst nuclei count, 48 h.
A short description of assay [12]: MELAS cybrid and Rieske KO viability enhancers – cell-based, MELAS cybrids, Rieske KO mouse fibroblasts, CellTiter-Glo, primary screen (AID 1508586;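 active = mean z-score across replicates of 1.96 or higher in either the MELAS or the Rieske mutant cell line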;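 note: z relative to plate mean and SD of compound and empty wells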). Particulars: low glucose.
In assay [13] the target is NAD(+) hydrolase SARM1 (Homo sapiens) (UniProt Q6SZW1). The assay can be described thus: blocking NAD cleavage by SARM1 SAM-TIR – cell lysate, NAD-Glo luminescence (AID 1508614;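 active = compound whose remaining NAD level is above about 45 nM, limit read from the data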;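 note: higher remaining NAD means stronger inhibition of SARM1 NADase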). Particulars: SAM-TIR HEK293T lysate NADase, at 1 µM, stronger effect = higher value.
The subject of another assay is F380Y. In words: BK channel mutant inhibitors and activators – cell-based, U2OS BacMam, thallium flux, beta subunits, selectivity assay, profiling panel (AID 1259406).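 Note: initial slope of Thallos dye fluorescence rise after thallium is added; log ratio against the mean of 0.3% DMSO vehicle wells on the same plate.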 Particulars: U2OS BacMam BK variants, at 30 µM.
The next assay concerns F380Y/beta1. The assay is described as above. Particulars: U2OS BacMam BK variants, at 30 µM.
The next assay concerns F380Y/beta2Delta. Described as above. Particulars: U2OS BacMam BK variants, at 30 µM.
The next assay relates to F380Y/beta4. Described as above. The note with it: U2OS BacMam BK variants, at 30 µM.
Assay [14] addresses Calcium-activated potassium channel subunit alpha-1 (Homo sapiens) + Leucine-rich repeat-containing protein 26 (Homo sapiens) (UniProt Q12791+Q2I0M4). The assay is described as above. The note with it: U2OS BacMam BK variants, F380Y/Slo1WT/gamma1, at 30 µM.
The next assay deals with R275C. The assay is described as above. The note with it: U2OS BacMam BK variants, at 30 µM.
Setting [15] is: measured here: epithelial PC-3E GFP cell survival.
[16] abbreviates: measured here: mesenchymal TEM4-18 mCherry cell survival.
Where [17] appears, read: stronger effect = lower value, cell number ratio, induced over uninduced.
[18] abbreviates: measured here: relative caspase fold change +Dox/-Dox.
[19] abbreviates: measured here: total cells with miR-34 induction, stronger effect = lower value.
The mark [20] stands for this setting: measured here: total cells without miR-34 induction.
The mark [21] stands for this setting: MELAS cybrid survival, CellTiter-Glo 48 h, stronger effect = higher value.
Setting [22] is: Rieske KO mouse fibroblast survival, CellTiter-Glo 72 h.

What is called inhibition is the change of the read-out against control, counted positive when it falls.

Calcium-activated potassium channel subunit alpha-1 (Homo sapiens) + Leucine-rich repeat-containing protein 26 (Homo sapiens), sequence (Q2I0M4 whole entry, looked up, one chain of several): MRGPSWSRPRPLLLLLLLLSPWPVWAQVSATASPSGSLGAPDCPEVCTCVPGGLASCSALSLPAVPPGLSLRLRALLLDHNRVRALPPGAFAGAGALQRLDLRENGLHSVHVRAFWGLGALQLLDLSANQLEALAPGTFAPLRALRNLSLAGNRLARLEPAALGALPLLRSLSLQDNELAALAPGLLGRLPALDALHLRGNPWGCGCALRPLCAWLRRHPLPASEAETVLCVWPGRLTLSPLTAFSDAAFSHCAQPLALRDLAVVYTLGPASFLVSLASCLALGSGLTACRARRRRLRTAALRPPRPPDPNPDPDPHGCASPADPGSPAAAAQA
NAD(+) hydrolase SARM1 (Homo sapiens), sequence (Q6SZW1 whole entry, looked up): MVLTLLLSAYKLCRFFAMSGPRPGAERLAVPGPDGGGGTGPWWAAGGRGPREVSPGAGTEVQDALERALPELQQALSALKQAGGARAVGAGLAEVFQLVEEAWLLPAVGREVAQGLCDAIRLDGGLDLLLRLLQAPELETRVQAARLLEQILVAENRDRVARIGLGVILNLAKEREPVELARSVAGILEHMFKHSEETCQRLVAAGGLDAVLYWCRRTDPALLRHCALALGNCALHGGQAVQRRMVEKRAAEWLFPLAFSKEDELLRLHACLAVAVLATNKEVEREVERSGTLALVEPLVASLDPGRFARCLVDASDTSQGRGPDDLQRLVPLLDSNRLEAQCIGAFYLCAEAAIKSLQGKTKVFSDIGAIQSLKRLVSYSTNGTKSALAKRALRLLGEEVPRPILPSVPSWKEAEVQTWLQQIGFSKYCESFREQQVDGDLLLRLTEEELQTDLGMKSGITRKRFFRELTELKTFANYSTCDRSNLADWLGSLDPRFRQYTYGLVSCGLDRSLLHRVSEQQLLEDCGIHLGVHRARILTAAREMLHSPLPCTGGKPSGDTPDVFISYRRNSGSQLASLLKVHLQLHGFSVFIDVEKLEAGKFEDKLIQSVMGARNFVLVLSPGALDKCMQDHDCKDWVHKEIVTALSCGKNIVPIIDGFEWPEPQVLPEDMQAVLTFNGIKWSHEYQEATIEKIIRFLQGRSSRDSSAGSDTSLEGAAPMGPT
6-phosphogluconate dehydrogenase, decarboxylating (Homo sapiens), sequence (P52209 whole entry, looked up): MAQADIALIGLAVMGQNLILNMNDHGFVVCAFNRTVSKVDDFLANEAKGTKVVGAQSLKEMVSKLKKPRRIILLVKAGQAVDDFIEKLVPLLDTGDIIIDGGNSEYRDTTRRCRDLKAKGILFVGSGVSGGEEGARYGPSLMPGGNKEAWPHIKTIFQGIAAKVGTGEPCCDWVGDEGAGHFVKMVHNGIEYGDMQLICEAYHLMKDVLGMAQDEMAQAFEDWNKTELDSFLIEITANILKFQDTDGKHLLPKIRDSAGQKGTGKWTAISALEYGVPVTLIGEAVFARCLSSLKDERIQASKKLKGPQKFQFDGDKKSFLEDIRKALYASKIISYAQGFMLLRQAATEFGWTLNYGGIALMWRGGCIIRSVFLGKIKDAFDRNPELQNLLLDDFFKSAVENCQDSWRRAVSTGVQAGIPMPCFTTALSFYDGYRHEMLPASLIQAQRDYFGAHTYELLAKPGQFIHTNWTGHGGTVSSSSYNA

Consider `CC(C)(C)NCC(O)COc1cccc2c1C[C@H](O)[C@H](O)C2` (stereo partly drawn), for which the nuclear beta-catenin stimulation is 1.8% (inactive) in assay [1] (at 10 µM) and -0.2% in assay [1] (stimulation, at 2 µM). Besides, the insulin secretion stimulation in assay [2] was -1.2% (inactive). Moreover, the viability decrease in assay [3] was -26.3% (inactive). The tube area decrease in assay [4] was 13.1% (inactive). In assay [5], the GLP1 secretion stimulation is -1.3% (inactive). In assay [6], the inhibition of viability is 4.4% (inactive). The viability decrease (inhibition) in [7] was 2.8% (inactive); in assay [8], -5.7% (inactive). Also, in assay [9], the inhibition was 6.69% (inactive). For the same compound, the red/green cell ratio (normalised) in assay [10] was 1.06 (inactive). Further, the normalised cell number in assay [10] (setting [15]) worked out at 1.04; in assay [10] (setting [16]), 1.1. Moreover, the fold change in assay [11] (setting [17]) is 0.964 (inactive) and 0.863 (inactive); in assay [11] (setting [18]) it was 2.62 and 3.63. The cell count in assay [11] (setting [19]) was 10500 and 11100; in assay [11] (setting [20]) it was 10900 and 12900. Moreover, the z-score was 0.625 (inactive) in [12] (setting [21]) and -0.345 in assay [12] (setting [22]). In [13], the remaining NAD is 10 nM (inactive). Further, the log fold change Tl+ flux was 0.0119 (inactive) in the assay with F380Y; 0.00674 (inactive) with F380Y/beta1; 0.0306 (inactive) with F380Y/beta2Delta; 0.0116 (inactive) in the assay with F380Y/beta4; 0.00167 (inactive) in assay [14]; -0.00576 (inactive) in the assay on R275C.

Turning to `OCCN1CCN(CCCN2c3ccccc3Sc3ccc(C(F)(F)F)cc32)CC1`, the nuclear beta-catenin stimulation is 39.2% (inactive) in assay [1] (at 10 µM) and 6.3% in assay [1] (stimulation, at 2 µM). Besides, the insulin secretion stimulation in assay [2] is 8.85% (inactive). Also, the viability decrease in [3] is 118% (active). The tube area decrease in assay [4] was 98.9% (active). Besides, the GLP1 secretion stimulation in assay [5] was 15.4% (inactive). The inhibition of viability in assay [6] was 124% (active). Moreover, the viability decrease (inhibition) in [7] is 157% (active); in assay [8] it was 101% (active). In [9], the inhibition was 10.2% (inactive). The red/green cell ratio (normalised) in assay [10] was 1.23 (inactive). Moreover, the normalised cell number stood at 0.78 in assay [10] (setting [15]) and 0.95 in assay [10] (setting [16]). In addition, the z-score in [12] (setting [21]) was -1.28 (inactive) and 0.571 (inactive); in assay [12] (setting [22]), -0.139 and 0.376. In assay [13], the remaining NAD was 10 nM (inactive). The log fold change Tl+ flux in the assay with F380Y was 0.235 (active); in the assay on F380Y/beta1 it was 0.117 (active); in the assay on F380Y/beta2Delta, 0.167 (active); with F380Y/beta4, 0.354 (active); in assay [14] it was 0.0357 (inactive); in the assay with R275C, -0.11 (inactive).

Regarding `CN(C)CCOC(c1ccc(Cl)cc1)c1ccccn1` (stereo not drawn), the nuclear beta-catenin stimulation in [1] (at 10 µM) was 0.9% (inactive); in [1] (stimulation, at 2 µM), 0.3%. Moreover, in [2], the insulin secretion stimulation was 46.5% (active). Moreover, in [3], the viability decrease was 8.6% (inactive). For the same compound, the tube area decrease in assay [4] was 1.1% (inactive). The GLP1 secretion stimulation in [5] was 6.8% (inactive). Besides, the inhibition of viability in assay [6] was 2.7% (inactive). Further, the viability decrease (inhibition) in assay [7] is 6% (inactive); in assay [8] it was -7% (inactive). For the same compound, the inhibition in [9] was 8.32% (inactive). Further, in assay [10], the red/green cell ratio (normalised) was 1.11 (inactive). Besides, the normalised cell number in [10] (setting [15]) worked out at 1.14; in assay [10] (setting [16]), 1.26. Further, the fold change in [11] (setting [17]) was 0.98 (inactive) and 0.859 (inactive) and 0.928 (inactive); in [11] (setting [18]) it was 1.31 and 1.4 and 2.86. In addition, the cell count is 9280 and 8230 and 11400 in [11] (setting [19]); 9460 and 9580 and 12300 in assay [11] (setting [20]). Also, the z-score in [12] (setting [21]) is 0.0234 (inactive); in [12] (setting [22]) it was -1.05. Besides, the remaining NAD in assay [13] is 10 nM (inactive). Also, the log fold change Tl+ flux in the assay with F380Y was 0.0898 (inactive); in the assay with F380Y/beta1, 0.0451 (inactive); in the assay with F380Y/beta2Delta, 0.0734 (inactive); with F380Y/beta4, 0.0228 (inactive); in assay [14], 0.0613 (inactive); in the assay on R275C, 0.0106 (inactive).

With `CCCNCC(O)COc1ccccc1C(=O)CCc1ccccc1` (stereo not drawn), the nuclear beta-catenin stimulation is 0.3% (inactive) in assay [1] (at 10 µM) and 0.1% in assay [1] (stimulation, at 2 µM). Further, in assay [2], the insulin secretion stimulation was 32.4% (active). The viability decrease in [3] was 7.9% (inactive). Further, the tube area decrease in assay [4] was 24.9% (inactive). Moreover, the GLP1 secretion stimulation in assay [5] was -2.7% (inactive). The inhibition of viability in [6] is 32.5% (inactive). In addition, the viability decrease (inhibition) in [7] is 41% (inactive); in assay [8] it was 10.6% (inactive). The inhibition in [9] was -5.6% (inactive). In [10], the red/green cell ratio (normalised) is 1.04 (inactive). Further, the normalised cell number in assay [10] (setting [15]) was 1.35; in assay [10] (setting [16]) it was 1.41. Also, the z-score was -0.438 (inactive) and -0.541 (inactive) and -0.854 (inactive) in assay [12] (setting [21]); -0.529 and -0.098 and 0.366 in [12] (setting [22]). Besides, the remaining NAD in assay [13] is 10 nM (inactive). Further, the log fold change Tl+ flux was 0.197 (active) in the assay on F380Y; 0.0626 (inactive) in the assay with F380Y/beta1; 0.0815 (active) with F380Y/beta2Delta; 0.161 (active) in the assay on F380Y/beta4; 0.00467 (inactive) in [14]; 0.00823 (inactive) in the assay on R275C.

On to `c1ccc2[nH]c(-c3cscn3)nc2c1`, for which the nuclear beta-catenin stimulation was 1.5% (inactive) in [1] (at 10 µM) and 1.4% in [1] (stimulation, at 2 µM). The insulin secretion stimulation in [2] is -1.2% (inactive). In addition, the viability decrease in assay [3] was -3.75% (inactive). Moreover, the tube area decrease in assay [4] was 13.1% (inactive). Also, the GLP1 secretion stimulation in [5] is 4.2% (inactive). In addition, the inhibition of viability in [6] is 5.1% (inactive). Also, the viability decrease (inhibition) in assay [7] was -9.9% (inactive); in assay [8], -17.1% (inactive). The inhibition in assay [9] was 2.18% (inactive). In [10], the red/green cell ratio (normalised) is 1.18 (inactive). Moreover, the normalised cell number in [10] (setting [15]) amounted to 0.98; in assay [10] (setting [16]) it was 1.16. In addition, the z-score in [12] (setting [21]) is -0.164 (inactive) and 2.01 (active); in assay [12] (setting [22]), 0.655 and 0.153. The remaining NAD in [13] was 10 nM (inactive). In addition, the log fold change Tl+ flux is -0.0155 (inactive) in the assay on F380Y; -0.00469 (inactive) in the assay on F380Y/beta1; -0.00898 (inactive) with F380Y/beta2Delta; 0.0538 (inactive) with F380Y/beta4; 0.048 (inactive) in assay [14]; 0.0284 (inactive) in the assay on R275C.
